# Screening results as filed in PubChem.
# This is a sample that favours compounds with a hit; in the whole collection about 10% have one here.
# hNpr1 antagonist: Natriuretic polypeptide receptor (hNpr1) antagonism - Primary qHTS; Atrial natriuretic peptide receptor 1 (Homo sapiens), P16066; HEK293 hNpr1 GloSensor cGMP, ANP-stimulated luminescence; Potency, µM (doses to about 46.3 µM), without a hit: at the top dose activity change, negative = inhibition, actives largely listed as inhibitors; 76,000 compounds, 1.6% hits; calls by dose curve; note: nearly all actives have a fitted effect of over 60% in size
#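 HEK293 cells stably expressing human Npr1 and cGMP GloSensor pGS-40F, loaded 2 h with 2% GloSensor reagent, given compound 30 min at room temperature. Luminescence read before and 20 min after 0.1 nM hNppA.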
# Luciferase inh: Firefly luciferase inhibition profiling of diverse chemical library using quantitative high-throughput screening. purified P. pyralis luciferase, luminescence, biochemical. Potency, µM (highest dose often 115 µM), hits mostly inhibitors. 76,000 compounds, 2.5% hits. AID 1347043, 2019; note: nearly all actives have a fitted effect of over 65% in size
#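 FLuc 10nM, D-luciferin 10uM, ATP 10uM, Mg acetate 10mM, Tris acetate pH 7.5, Tween/BSA; cpd qHTS; enzyme added last; CCD luminescence.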
# HEK cytotox: Cytotoxic Profiling in HEK 293 Cell Line of Diverse Libraries Using Quantitative High-Throughput Screening. AID 1345083, 2018. Potency, µM (titrated, usually from 115 µM), without a hit: at the highest dose activity change, negative = cytotoxicity, usual class: inhibitors. HEK 293 viability, ATP luminescence (CellTiter-Glo), 48-72 h. 94,000 compounds, 6.6% hits; note: nearly all actives have a fitted effect of over 60% in size
#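 Cytotoxicity was scored by loss of ATP-coupled luminescence (CellTiter-Glo) in HEK 293 cells. Compound treatment ran 48 or 72 hr at 37 degree Celsius, 5% CO2, 95% humidity.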
# 3T3 cytotox: Cytotoxic Profiling in NIH 3T3 Cell Line of Diverse Libraries Using Quantitative High-Throughput Screening | NIH 3T3 viability, CellTiter-Glo ATP luminescence, 48-72 h | Potency, µM (highest dose often 96.7 µM), without a hit: at the highest dose activity change, negative = cytotoxicity, actives largely listed as inhibitors | 94,000 compounds, 4.3% hits; note: nearly all actives have a fitted effect of over 55% in size
#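 ATP-dependent luminescence (CellTiter-Glo) served as the viability signal for NIH 3T3 cells treated with compound for 48 or 72 hr at 37 °C.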
# GPT2 inh: Primary qHTS assay for inhibitors of Glutamate pyruvate transaminase 2 (GPT2); Recombinant GPT2, coupled pyruvate oxidase/HRP Amplex Red fluorescence; Alanine aminotransferase 2 (Homo sapiens), Q8TD30; 100,000 compounds, 0.25% hits; Potency, µM (titrated, usually from 57.7 µM), for the others: at the highest dose activity change, negative = inhibition, hits mostly inhibitors; note: nearly all actives have a fitted effect of over 60% in size
# Target sequence (Q8TD30 whole entry, looked up): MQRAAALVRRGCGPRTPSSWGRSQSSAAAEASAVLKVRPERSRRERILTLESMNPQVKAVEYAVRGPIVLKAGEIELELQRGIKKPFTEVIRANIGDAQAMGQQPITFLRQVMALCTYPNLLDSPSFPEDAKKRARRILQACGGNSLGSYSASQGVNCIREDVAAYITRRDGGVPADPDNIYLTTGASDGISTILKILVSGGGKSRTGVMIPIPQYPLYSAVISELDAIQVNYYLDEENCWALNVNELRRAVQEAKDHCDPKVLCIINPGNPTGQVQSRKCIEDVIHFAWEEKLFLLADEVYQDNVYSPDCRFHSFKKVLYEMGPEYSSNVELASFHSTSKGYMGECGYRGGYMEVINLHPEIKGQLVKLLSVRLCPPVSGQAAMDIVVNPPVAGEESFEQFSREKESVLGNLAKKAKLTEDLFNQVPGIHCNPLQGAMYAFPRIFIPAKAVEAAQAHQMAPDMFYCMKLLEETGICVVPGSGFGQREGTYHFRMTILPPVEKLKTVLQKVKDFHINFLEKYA
#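 Fluorescence read-out: pyruvate from GPT2 turnover coupled to pyruvate oxidase, HRP and Amplex Red (0.2mM ThPP, 0.2U/mL PO and HRP, 50uM Amplex final). Substrates 250uM a-KG, 2mM L-alanine; enzyme 10ng/uL; 30 min RT.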
# * hit, by the source's call; i = inactive; ? = inconclusive; . = no result shown; ! = a repeat was not active; [ ] = remark or other dose. Unless noted, calls come from the whole dose curve; as a rule, active = well fitted curve in the direction sought with a large enough effect; inconclusive = small, poorly fitted or top-dose-only effect, or another doubt; inactive = no such curve, though single readings can be large; an effect the other way counts as inactive or inconclusive. % is set by controls: 0 for no effect and ±100 for the full control effect; potency is the fitted concentration of half-maximal effect.
SMILES,hNpr1 antagonist,Luciferase inh,HEK cytotox,3T3 cytotox,GPT2 inh
O=C1CC2(CCN(Cc3cccnc3)CC2)Oc2cc(Cl)ccc21,0%,25µM*,?,?,i
Cc1noc(C)c1CN1CCc2ncc(C(=O)Nc3ccccc3)n2CC1,-2%[70.6 µM],i,-23%[172 µM],?,i
CCCN1CCC2(Cc3ccccc3CN(C(=O)Cc3ccc(O)cc3)C2)C1 (centres undefined),.,.,-10%,i,i
Cc1cc(C(=O)NC[C@@H]2CC[C@H]3C[C@@H]2C3(C)C)ccc1Cl,?,i,?,35µM*,3%[88.5 µM]
Cc1ccc(CN2C[C@@H]3C[C@H]2C(=O)N(CC2CC2)c2ccccc2O3)cc1,-18%[70.6 µM],i,100µM*,100µM*,-17%[88.5 µM]
COC(=O)CN1CCOC(c2ccc3cc(OC)ccc3c2)C1 (centres undefined),0%,i,?,?,-9%
O=C(NCc1cccc(F)c1)N1CCC(N2CC3CC(C2)[C@H]2CCCC(=O)N2C3)CC1 (some centres undefined),0%,i,-3%,i,i
CCOC(=O)C1CCN(C(=O)c2ccc3nnc(-c4c(C)cccc4C)n3c2)CC1,.,.,5%,?,i
Cc1noc(C)c1-c1cc2cc(CN(C)C)oc2c(N2CCN(c3ccccn3)CC2)n1,-2%[70.6 µM],i,45µM*,35µM*,-14%[88.5 µM]
COCC(=O)NC[C@@H]1C=C(C)[C@H](Cc2nc3ccc(C)cc3[nH]2)C[C@H]1C(C)C,-22%[70.6 µM],i,?,50µM*,?
COc1ccc(-c2cc3c(=O)n(CCNC(=O)c4cc(F)cc(F)c4)ccn3n2)cc1,-19%,2µM*,?,?,-11%
CC(C)NC(=O)c1ccccc1OCC1CCCN(CC2=Cc3ccccc3OC2)C1 (centres undefined),-20%,i,35µM*,?,i
C[C@@H]1CN(C(=O)Cc2cccnc2)C[C@H]1c1nc(-c2ccncc2)no1,3%,i,15%,i,4%
COc1ccc(NC(=O)N2CCOc3ccc(CN4CCc5ccccc5C4)cc3C2)cc1,-25%,i,?,?,-12%
COc1ccc(-c2cc(N3CCCN(C(=O)c4ccc(Cl)cc4)CC3)n[nH]2)cc1,0%,i,?,-17%,-5%
NS(=O)(=O)c1ccc(CNC(=O)Cn2nc3c(cc2=O)CCCC3)cc1,2%,i,15%,0%,-7%
COc1cccc(NC(=O)Cn2c(-c3cccc(Cl)c3)nc(C)c(CCO)c2=O)c1,-20%,i,79µM*,?,3%
CCOCCn1c(=O)[nH]c2cc(C(=O)NCc3n[nH]c(C)n3)ccc21,1%,i,-4%,i,i
N#Cc1ccc(C(=O)Nc2ccc3n(c2=O)C[C@H]2C[C@@H]3CN(C(=O)c3ccccn3)C2)cc1,0%,?,-1%,?,-18%
COc1cc(F)ccc1-c1cc(C(=O)NCc2ccnc(N)c2)c2c(c1)ncn2C,-13%[70.6 µM],?,?,?,-8%[88.5 µM]
COc1ccccc1CC(=O)N1CCCc2ncc(C(=O)Nc3cccnc3)cc21,0%[70.6 µM],i,?,-20%[138 µM],-7%[88.5 µM]
CN(Cc1ccccc1)C(=O)C1(c2ccc(NC(=O)C3CC3)cc2)CCCCC1,-20%,i,35µM*,?,i
CC(C)(N)C(=O)N1CCCC(N2CCN(c3cccc(C(F)(F)F)c3)CC2)C1 (centres undefined),1%,i,?,?,-4%
COc1cccc(-c2noc(-c3nc(-c4ccc5c(c4)OCO5)no3)n2)c1OC,-9%,i,-4%,-16%,-17%
COCc1ccc2c(c1)c(OC(C)(C)C(=O)NC1CCC(O)CC1)nn2Cc1ccccc1 (centres undefined),-2%,i,-31%,40µM*,i
SMILES,hNpr1 antagonist,Luciferase inh,HEK cytotox,3T3 cytotox,GPT2 inh
COc1cccc(C(=O)NCCC2CCN(C(=O)Nc3cccc(F)c3)CC2)c1,0%,i,-23%,?,-17%
O=C(NCc1cccc(C(F)(F)F)c1)c1cn2cc(-c3ccc(F)cc3)sc2n1,.,.,?,40µM*,i
Fc1ccc(-c2cnc([C@@H]3COCCN3Cc3cnc4ccccc4c3)[nH]2)cc1,-29%[70.6 µM],i,89µM*,?,-6%[88.5 µM]
O=[S+]1([O-])NC2(CCCN(Cc3ccccc3)C2)CNc2ccccc21 (centres undefined),9%,i,?,-21%,-4%
COc1ccc(F)cc1-c1cccc(C(=O)NCCNC(=O)c2ccc(Cl)nc2)c1,.,.,40µM*,?,-6%
Cc1ccc2nc(C3CCCN(CC4CCCC4)C3)[nH]c(=O)c2c1 (centres undefined),-29%[70.6 µM],i,71µM*!,?,4%[88.5 µM]
Cc1ccc(C(=O)N2CCC(N3C(=O)c4c(c(C)nn4-c4ccccc4)C3C3CC3)C2)cc1 (centres undefined),.,.,25µM*,18µM*,.
CNC(=O)c1cnn2cc(C)ccc12,0%[70.6 µM],i,0%[230 µM],-5%[174 µM],-23%[88.5 µM]
CCNc1ncnc2sc3c(c12)CCN(Cc1ccc[nH]1)C3,-9%,i,?,40µM*,4%
O=C(c1ccc(-c2ccc(N3CCCCC3)nc2)cc1)N1CCCC1,?,28µM*,?,40µM*,-1%
CCn1cc(C(=O)N2CCOc3c(O)cc(-c4ccccc4C)cc3C2)cn1,-12%,i,?,?,2%[11.5 µM]
O=C(c1cccc(Cl)c1)N1CCCC(C(=O)N2CCC(c3nc4ccncc4[nH]3)CC2)C1 (centres undefined),.,.,-27%,?,i
NC[C@H]1O[C@H](Cc2cc(-c3cccc(O)c3)on2)CC[C@@H]1O,2.5µM*,56µM*,3%[172 µM],i,i
Cn1cc(CNc2ccc(-c3nc(-c4cccc(C(F)(F)F)c4)no3)cn2)cn1,?,i,25µM*,?,-40%[11.5 µM]
FC(F)(F)c1ccc2nc([C@H]3CCN(Cc4ccccn4)C3)[nH]c2c1,0%[70.6 µM],?,45µM*,?,-9%[88.5 µM]
CCc1[nH]c2ccc(CNC(=O)[C@H]3[C@@H]4C=C[C@@]5(CN(C)C(=O)[C@@H]35)O4)cc2c1C,6%,i,-2%,0%,-4%
CCNC(=O)Nc1ccc2c(c1)CN(Cc1ccc(Cl)cc1)C(=O)C(C)O2 (centres undefined),-25%,i,?,?,i
NC(=O)N1CCCC(C(=O)N2CCN(c3nsc4ccccc34)CC2)C1 (centres undefined),1%,i,25µM*,?,1%
CC1=C[C@@H](CC#N)[C@H](C(C)C)C[C@H]1CC(=O)NC1CCCCC1,1%[70.6 µM],i,89µM*,?,3%[88.5 µM]
